Screening results deposited in PubChem by National Center for Advancing Translational Sciences (NCATS).
Compounds with a hit are over-represented: about 10% of the library has one in this group of screens.
CtBP-E1A blk: qHTS Assay for Inhibitors of the CtBP/E1A Interaction. AlphaScreen GST-E1A/His-CtBP binding, 1536-well; hits give low values. activity change, % (concentration not given with the values). actives 0.49% (n = 340,000); in the data active = activity change below about -65%; inconclusive = mostly about -30% to -63%; also: % is scaled to controls: 0 for no effect and ±100 for the full control effect
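Protein mix (5X: 125 nM each GST-E1A, His-CtBP) was incubated with pinned compound 2 h at 37 deg C in dark, in 50 mM Tris pH 8.0 buffer with 300 mM NaCl. Glutathione donor and nickel acceptor beads followed; AlphaScreen signal read after 1 h.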
JMJD2A Tudor inh: qHTS Assay for Inhibitors of JMJD2A-Tudor Domain; AlphaScreen JMJD2A-Tudor / H3K4me3 peptide binding; Potency, µM (doses to about 114 µM), for the others: at the top dose activity change, negative = inhibition, usual class: inhibitors; actives 4.4% (n = 390,000); AID 504339, 2011; also: potency is read from the fitted curve at half-maximal effect; % is scaled to controls: 0 for no effect and ±100 for the full control effect; nearly all actives have a fitted effect of over 50% in size
G9a inh: qHTS Assay for Inhibitors of Histone Lysine Methyltransferase G9a; Histone-lysine N-methyltransferase EHMT2 (Homo sapiens), Q96KQ7; G9a H3K9 monomethylation, AlphaScreen, 2 h; actives 8.8% (n = 350,000); Potency, µM (top dose mostly 102 µM), for inactives: at the top dose activity, negative = inhibition, hits mostly inhibitors; also: potency is read from the fitted curve at half-maximal effect; % is scaled to controls: 0 for no effect and ±100 for the full control effect; nearly all actives have a fitted effect of over 75% in size
Target sequence (Q96KQ7 913-1193 limits assumed): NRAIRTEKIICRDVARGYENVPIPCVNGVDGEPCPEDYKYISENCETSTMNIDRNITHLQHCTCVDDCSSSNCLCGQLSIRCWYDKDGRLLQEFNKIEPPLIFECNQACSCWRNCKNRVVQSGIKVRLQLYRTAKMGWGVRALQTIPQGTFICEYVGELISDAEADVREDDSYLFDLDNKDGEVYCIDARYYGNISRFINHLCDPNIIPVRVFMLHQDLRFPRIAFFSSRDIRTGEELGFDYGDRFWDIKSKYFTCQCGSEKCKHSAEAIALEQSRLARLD
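G9a (20 nM) was preincubated 15 min with compound, then reacted 2 h at room temperature with 500 nM biotin-H3K9 peptide and 20 µM SAM. Monomethyl-H3K9 detected by AlphaScreen using anti-H3K9me1 antibody.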
HP1b binding inh: HTS for Inhibitors of HP1-beta Chromodomain Interactions with Methylated Histone Tails; AlphaScreen HP1-beta / biotin-H3K9me3 peptide binding; Potency, µM (highest dose often 114 µM), without a hit: at the highest dose activity change, negative = inhibition, actives largely listed as inhibitors; actives 0.56% (n = 390,000); also: potency is read from the fitted curve at half-maximal effect; nearly all actives have a fitted effect of over 70% in size
Target sequence (P83916 whole entry, looked up): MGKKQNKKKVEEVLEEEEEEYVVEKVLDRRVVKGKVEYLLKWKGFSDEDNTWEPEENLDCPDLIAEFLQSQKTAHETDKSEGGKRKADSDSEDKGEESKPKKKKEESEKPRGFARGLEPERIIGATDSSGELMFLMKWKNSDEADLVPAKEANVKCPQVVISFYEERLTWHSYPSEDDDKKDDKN
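Compound inhibition of the preformed complex between 50 nM HP1-beta and 50 nM biotinylated H3K9me3 peptide was read by AlphaScreen. Buffer was PBS pH 7.4 with 0.01% Tween-20. Incubations ran 30 min at room temperature, with 10 ug/mL donor/acceptor beads.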
BAZ2B inh: qHTS Assay for Inhibitors of BAZ2B; AID 504333, 2011; AlphaScreen BAZ2B-H3K14Ac peptide displacement; actives 4.4% (n = 360,000); Potency, µM (doses to about 114 µM), inactives show top-dose activity change, negative = inhibition, usual class: inhibitors; also: potency is read from the fitted curve at half-maximal effect; % is scaled to controls: 0 for no effect and ±100 for the full control effect; nearly all actives have a fitted effect of over 60% in size
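Protein-peptide AlphaScreen: BAZ2B 50 nM, b-H3K14Ac 50 nM, 1x PBS pH 7.4 + 0.01% Tween-20. Preincubation 30 min RT; cpd 30 min RT (top 110 uM); beads 20 min RT, light-protected.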
Six1-Eya2 inh: qHTS Assay for Inhibitors of the Six1/Eya2 Interaction. AlphaScreen GST-Six1/His-Eya2 binding, biochemical; hits give low values. activity change, % (test concentration not listed). Homeobox protein SIX1 (Homo sapiens) + Protein phosphatase EYA2 (Homo sapiens), …. actives 0.56% (n = 360,000); in the data active = activity change below about -65%; inconclusive = mostly about -30% to -63%; also: % is scaled to controls: 0 for no effect and ±100 for the full control effect
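Homogeneous AlphaScreen proximity assay pairing GST-Six1 with His-tagged Eya2 (added as 5X mix: 250 nM and 500 nM) in 50 mM Tris pH 8.0, 300 mM NaCl, 1 mM TCEP. Glutathione donor and nickel acceptor beads; 1 h, 37 °C, dark.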
An asterisk follows results filed as active; ? = inconclusive; / = not tested or not shown; [ ] = remark or other dose. Unless noted, calls follow the shape of the dose curve; as a rule, active = well fitted inhibition curve with a large enough effect; inconclusive = small, poorly fitted or top-dose-only effect; inactive = no such curve, though single readings can be large or run the other way.

SMILES	CtBP-E1A blk	JMJD2A Tudor inh	G9a inh	HP1b binding inh	BAZ2B inh	Six1-Eya2 inh
c1ccc2c(C[C@@H]3CNCCN3CCC34CC5CC(CC(C5)C3)C4)cccc2c1	0.0	39.8µM*	/	-3.7%	/	-3.4
Cn1c(N)c(C(=O)CSc2nnc(C3CC3)n2Cc2ccccc2)c(=O)n(C)c1=O	2.7	-9.0%	/	19.5%[57 µM]	/	-11.1
COc1ccccc1-c1nn(CCC(=O)Nc2ccc(C)cc2)c2nc(C)cc(C)c12	/	-21.1%	6.3%[59 µM]	18.4%	-4.3%	/
O=C(Nc1cc(Cl)ccc1Cl)N1CCCC1	15.6	-16.8%	7.0%	10.2%	6.0%	-1.6
Cc1ccc(-c2nc(S(=O)(=O)c3ccc(F)cc3)c(N3CCN(c4ccccc4)CC3)o2)cc1	/	-17.4%	-16.9%[59 µM]	-0.9%	?	/
CC(C)CCNC(=O)CN1C(=O)CSc2ccc(S(=O)(=O)N3CCC(C)CC3)cc21	/	-13.5%	6.1%[59 µM]	39.8%	-0.3%	/
CN(C)CC(C)(C)CNC(=S)NCc1ccc2c(c1)OCO2	2.5	?	8.91µM*	?	44.7µM*	9.4
O=c1cc(CSc2nnc(-c3cccs3)n2Cc2ccccc2)nc2sc3ccccc3n12	-7.5	-35.3%	?	22.0%	44.7µM*	-16.4
O=C(COC(=O)c1ccccc1NC(=O)c1ccco1)Nc1ncc(Cl)cc1Cl	-3.0	-15.2%	?	25.3%	-1.8%	-8.4
Cc1sc2nc(CSCC(=O)Nc3ccc(Cl)cc3F)[nH]c(=O)c2c1C	1.2	-4.1%	-20.2%	20.3%	1.9%	-4.8
CC(C)(C)OC(=O)NCc1nnc(-c2cc3ccccc3[nH]2)s1	/	0.0%	/	/	/	/
Cc1nc2ccc(S(=O)(=O)Nc3cc(-c4nc5cccnc5s4)ccc3C)cc2s1	-18.8	-7.0%	50.1µM*	26.7%	-24.8%	-25.5
CCN1CCN(C(=O)c2ccc(Sc3ccccc3Cl)c([N+](=O)[O-])c2)CC1	4.3	?	31.6µM*	-1.0%	-33.4%	-15.4
CC1=NN(c2ccccc2)C(=O)C1C(=O)c1cc([N+](=O)[O-])cc([N+](=O)[O-])c1 (configuration not stated)	12.6	-21.8%	11.2µM*	29.9%	?	-22.9
CCOc1ccc2nc(SCC(=O)Nc3cccc(S(=O)(=O)NC4=NCCCCC4)c3)[nH]c2c1	-10.4	-29.5%	44.7µM*	9.8%	-16.2%	-24.7
N#Cc1nc(COc2ccccc2)oc1N1CCCCC1	?	?	?	?	?	-20.8
Cc1nn(C)cc1C1Nc2ccccc2C(=O)N1O (configuration not stated)	-1.2	-18.3%[57.1 µM]	?	60.1%	9.8%	4.7
Nc1ccccc1N=Nc1ccccc1N	-78.6*	2.82µM*	14.1µM*	?	3.16µM*	?
N=C(N)S/C=C\C(=O)O	/	/	25.1µM*	/	/	/
Cc1ccc(S(=O)(=O)N2CCN(c3nc(C(N)=O)nc4ccccc34)CC2)cc1	/	-8.8%	/	36.1%	/	/
COc1ccc(/C=C2\COc3ccccc3C2=O)cc1OC	0.3	50.1µM*	-10.2%[59 µM]	-2.9%	-2.7%	-15.9
O=C(c1ccco1)N1CCN(C(c2ccc(Cl)cc2)c2nnnn2CC2CCCO2)CC1 (configuration not stated)	12.5	79.4µM*	-47.2%[12.7 µM]	0.1%	?	1.3
C/C(=N\NC(=S)NCCc1ccccc1)c1cccc(Br)c1	-27.6	-22.4%	-37.0%	-13.7%	39.8µM*	?
c1ccc(-c2cncn2-c2ccccc2)cc1	-9.6	?	2.0%[2.33 µM]	-4.6%	50.1µM*	-4.7
Cc1ccc(CNC(=O)NCc2noc3ccc(C)cc23)cc1	/	13.6%	7.0%[59 µM]	38.0%	-0.7%	/
SMILES	CtBP-E1A blk	JMJD2A Tudor inh	G9a inh	HP1b binding inh	BAZ2B inh	Six1-Eya2 inh
COc1ccc(C2=C(N)c3ccccc3C2=O)cc1	7.6	-17.3%	?	6.2%	-29.8%	-18.9
CCC(C)[C@H]1CNCCN1CC1(c2ccccc2)CC1 (some centres not stated)	/	-21.8%	13.4%[2.33 µM]	37.8%	9.6%	6.6
COc1cccc(C(=O)Nc2cccc(C(=O)NC3=NN(c4c(Cl)cc(Cl)cc4Cl)C(=O)C3)c2)c1	-80.5*	-20.7%	30.0%[59 µM]	-6.8%	1.7%	-70.9*
COCCCN1C(=O)C(O)=C(C(=O)c2ccc(C)o2)C1c1cccc(Br)c1 (configuration not stated)	7.3	89.1µM*	-34.8%[59 µM]	26.9%	-34.2%	-5.9
O=C(O)c1ccc(CSc2nnnn2-c2ccc(F)cc2)cc1	6.5	-10.3%	-11.7%	-7.0%	-0.8%	-5.3
O/C=c1\ccc2cccc3nc(C(F)(F)F)nc1c23	?	89.1µM*	-47.6%[2.33 µM]	-8.4%	?	-20.6
N#Cc1nc(COc2cccc(Cl)c2)oc1N1CCN(c2ccccc2)CC1	-8.6	?	?	-28.6%	?	?
O=C(O)COc1ccc(C(=O)c2cccs2)c(Cl)c1Cl	/	/	-39.8%[12.7 µM]	/	/	/
CCc1ccccc1Nc1nc(-c2cccnc2)cs1	/	-30.6%	/	-7.2%	?	9.8
CCC(=O)Nc1ccc(CC)cc1-c1nc2ccccc2n(CC(=O)Nc2cccc(OC)c2)c1=O	/	-7.9%	-25.8%[59 µM]	29.4%	-1.8%	/
COc1ccc(NC(=O)c2ccc(Br)o2)cc1	0.5	-10.6%	31.6µM*	25.8%	?	5.9
O=C(CCCl)Nc1nc2c(s1)CCc1ccccc1-2	-2.3	-31.5%	50.1µM*	-14.0%	-29.5%	-4.2
CN(C)c1ccc(NC(=O)/C=C/c2ccccc2Cl)cc1	-22.3	-27.8%	1.12µM*	-20.4%	-7.1%	-24.6
Cc1ccc(-c2nsc(NC(=O)c3oc4cc(C)c(Cl)cc4c3C)n2)cc1	/	-28.0%	2.3%[59 µM]	45.3%	-1.5%	/
CCOC(=O)C1=C(CSc2nc(-c3ccccc3)ccc2C#N)OC(N)=C(C#N)C1c1cccnc1 (configuration not stated)	-16.8	-19.3%	39.8µM*	32.5%	0.8%	-17.7
Cc1cc(=O)n2[nH]c(COc3ccccc3)nc2n1	9.3	2.4%	39.8µM*	32.2%	5.7%	0.1
COc1ccc(N2CCN(Cc3nc(Cc4cccc(F)c4)no3)C(C)C2)cc1 (configuration not stated)	-25.3	50.1µM*	/	?	25.1µM*	?
COc1ccc(-c2cc(C3CCN(Cc4ccc([N+](=O)[O-])cc4)CC3)[nH]n2)cc1	-3.2	44.7µM*	44.7µM*	?	?	0.6
COc1ccc(Nc2ncnc3c2c(-c2ccccc2)cn3-c2ccc(C)c(Cl)c2)cc1OC	/	?	-2.0%[59 µM]	?	?	/
O=C(N/N=C/C=C/c1ccco1)/C(=C/c1ccccc1)NC(=O)c1ccccc1	4.4	79.4µM*	28.2µM*	-21.4%	-4.3%	-10.8
